Publication doi:10.1101/2024.03.05.583629

Columns and labels:
[1] = target: pT7_6His-AlfaTag-HOXD13 (human, UniProt P35453 263-343); assay: PADIT-seq; conditions: dsDNA, one strand shown
[2] = target: pT7_6His-AlfaTag-ZIF268 (human, UniProt P18146 335-423); assay: PADIT-seq; conditions: dsDNA, one strand shown

Chain of pT7_6His-AlfaTag-HOXD13 (P35453 263-343): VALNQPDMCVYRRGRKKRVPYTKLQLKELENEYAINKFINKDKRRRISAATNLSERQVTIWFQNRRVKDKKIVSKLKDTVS

Sequence | binding signal [1] [log2FC] | binding signal [2] [log2FC]
CTCGAGGATATCAAGATCTGGCCTCGGCGCTTTAAAAGGAACCTCTAGCTAGCCGACTCACTATAGGGATAATCGCCCTGAGCAAAGACC | 1.94 ± 0.0663 | –
CTCGAGGATATCAAGATCTGGCCTCGGCGCGTGGCGAGGAACCTCTAGCTAGCCGACTCACTATAGGGATAATCGCCCTGAGCAAAGACC | -0.862 ± 0.192 | –
CTCGAGGATATCAAGATCTGGCCTCGGCTCCCTAAAAGGAACCTCTAGCTAGCCGACTCACTATAGGGATAATCGCCCTGAGCAAAGACC | -0.0391 ± 0.141 | –
CTCGAGGATATCAAGATCTGGCCTCGGCTACGTAAAAGGAACCTCTAGCTAGCCGACTCACTATAGGGATAATCGCCCTGAGCAAAGACC | 0.743 ± 0.0961 | –
CTCGAGGATATCAAGATCTGGCCTCGGCGCAATAAAAGGAACCTCTAGCTAGCCGACTCACTATAGGGATAATCGCCCTGAGCAAAGACC | 2.76 ± 0.0728 | –
CTCGAGGATATCAAGATCTGGCCTCGGCCTTTTAAGTGGAACCTCTAGCTAGCCGACTCACTATAGGGATAATCGCCCTGAGCAAAGACC | 1.38 ± 0.0835 | –
CTCGAGGATATCAAGATCTGGCCTCGGCAATATAAAAGGAACCTCTAGCTAGCCGACTCACTATAGGGATAATCGCCCTGAGCAAAGACC | 2.41 ± 0.0826 | –
CTCGAGGATATCAAGATCTGGCCTCGGCCTCTTAAAAGGAACCTCTAGCTAGCCGACTCACTATAGGGATAATCGCCCTGAGCAAAGACC | 2.2 ± 0.0925 | –
CTCGAGGATATCAAGATCTGGCCTCGGCCGCCCAAATGGAACCTCTAGCTAGCCGACTCACTATAGGGATAATCGCCCTGAGCAAAGACC | -0.854 ± 0.128 | –
CTCGAGGATATCAAGATCTGGCCTCGGCCTTTTACTTGGAACCTCTAGCTAGCCGACTCACTATAGGGATAATCGCCCTGAGCAAAGACC | 0.95 ± 0.0821 | –
CTCGAGGATATCAAGATCTGGCCTCGGCCTTTTATTTGGAACCTCTAGCTAGCCGACTCACTATAGGGATAATCGCCCTGAGCAAAGACC | 2.69 ± 0.0648 | –
CTCGAGGATATCAAGATCTGGCCTCGGCGCGGAAGCGGGAACCTCTAGCTAGCCGACTCACTATAGGGATAATCGCCCTGAGCAAAGACC | -0.566 ± 0.121 | –
CTCGAGGATATCAAGATCTGGCCTCGGCGACGTAAAAGGAACCTCTAGCTAGCCGACTCACTATAGGGATAATCGCCCTGAGCAAAGACC | 0.404 ± 0.076 | –
CTCGAGGATATCAAGATCTGGCCTCGGCAACTTAAAAGGAACCTCTAGCTAGCCGACTCACTATAGGGATAATCGCCCTGAGCAAAGACC | 0.617 ± 0.0872 | –
CTCGAGGATATCAAGATCTGGCCTCGGCTGCTTAAAAGGAACCTCTAGCTAGCCGACTCACTATAGGGATAATCGCCCTGAGCAAAGACC | 0.659 ± 0.091 | –
CTCGAGGATATCAAGATCTGGCCTCGGCTATTTAAAAGGAACCTCTAGCTAGCCGACTCACTATAGGGATAATCGCCCTGAGCAAAGACC | 2.42 ± 0.0909 | –
CTCGAGGATATCAAGATCTGGCCTCGGCACATTAAAAGGAACCTCTAGCTAGCCGACTCACTATAGGGATAATCGCCCTGAGCAAAGACC | 2.06 ± 0.09 | –
CTCGAGGATATCAAGATCTGGCCTCGGCCTTTTATCCGGAACCTCTAGCTAGCCGACTCACTATAGGGATAATCGCCCTGAGCAAAGACC | 0.939 ± 0.078 | –
CTCGAGGATATCAAGATCTGGCCTCGGCCTTTTACACGGAACCTCTAGCTAGCCGACTCACTATAGGGATAATCGCCCTGAGCAAAGACC | 1.93 ± 0.075 | –

Sequence | binding signal [1] [log2FC] | binding signal [2] [log2FC]
CTCGAGGATATCAAGATCTGGCCTCGGCGATCTAAAAGGAACCTCTAGCTAGCCGACTCACTATAGGGATAATCGCCCTGAGCAAAGACC | -0.592 ± 0.0883 | –
CTCGAGGATATCAAGATCTGGCCTCGGCGCGTTAGCGGGAACCTCTAGCTAGCCGACTCACTATAGGGATAATCGCCCTGAGCAAAGACC | -0.986 ± 0.133 | –
CTCGAGGATATCAAGATCTGGCCTCGGCCTTTTACTCGGAACCTCTAGCTAGCCGACTCACTATAGGGATAATCGCCCTGAGCAAAGACC | 0.504 ± 0.0906 | –
CTCGAGGATATCAAGATCTGGCCTCGGCTATATAAAAGGAACCTCTAGCTAGCCGACTCACTATAGGGATAATCGCCCTGAGCAAAGACC | 2.63 ± 0.0902 | –
CTCGAGGATATCAAGATCTGGCCTCGGCATTTTAGAGGGAACCTCTAGCTAGCCGACTCACTATAGGGATAATCGCCCTGAGCAAAGACC | 1.43 ± 0.0957 | –
CTCGAGGATATCAAGATCTGGCCTCGGCTTTTTATATGGAACCTCTAGCTAGCCGACTCACTATAGGGATAATCGCCCTGAGCAAAGACC | 3.25 ± 0.0873 | –
CTCGAGGATATCAAGATCTGGCCTCGGCGTTTTATGAGGAACCTCTAGCTAGCCGACTCACTATAGGGATAATCGCCCTGAGCAAAGACC | 3.28 ± 0.127 | –
CTCGAGGATATCAAGATCTGGCCTCGGCGAGTTAAAAGGAACCTCTAGCTAGCCGACTCACTATAGGGATAATCGCCCTGAGCAAAGACC | 0.985 ± 0.0828 | –
CTCGAGGATATCAAGATCTGGCCTCGGCGGCGTAAAAGGAACCTCTAGCTAGCCGACTCACTATAGGGATAATCGCCCTGAGCAAAGACC | 0.246 ± 0.0968 | –
CTCGAGGATATCAAGATCTGGCCTCGGCCTTTTACATGGAACCTCTAGCTAGCCGACTCACTATAGGGATAATCGCCCTGAGCAAAGACC | 1.85 ± 0.0771 | –
CTCGAGGATATCAAGATCTGGCCTCGGCCGCACGCGCGGAACCTCTAGCTAGCCGACTCACTATAGGGATAATCGCCCTGAGCAAAGACC | -0.992 ± 0.148 | –
CTCGAGGATATCAAGATCTGGCCTCGGCCGCCCAATAGGAACCTCTAGCTAGCCGACTCACTATAGGGATAATCGCCCTGAGCAAAGACC | -0.536 ± 0.118 | –
CTCGAGGATATCAAGATCTGGCCTCGGCATTTTACTAGGAACCTCTAGCTAGCCGACTCACTATAGGGATAATCGCCCTGAGCAAAGACC | 3.18 ± 0.0699 | –
CTCGAGGATATCAAGATCTGGCCTCGGCGCGGGCGCGGGAACCTCTAGCTAGCCGACTCACTATAGGGATAATCGCCCTGAGCAAAGACC | -1.05 ± 0.132 | 0.156 ± 0.102
CTCGAGGATATCAAGATCTGGCCTCGGCCATTGGGCGGGAACCTCTAGCTAGCCGACTCACTATAGGGATAATCGCCCTGAGCAAAGACC | -0.505 ± 0.104 | 0.139 ± 0.0899
CTCGAGGATATCAAGATCTGGCCTCGGCATTTTATATGGAACCTCTAGCTAGCCGACTCACTATAGGGATAATCGCCCTGAGCAAAGACC | 3.31 ± 0.0819 | 0.238 ± 0.0895
CTCGAGGATATCAAGATCTGGCCTCGGCACAGTAAAAGGAACCTCTAGCTAGCCGACTCACTATAGGGATAATCGCCCTGAGCAAAGACC | 1.94 ± 0.076 | 0.04 ± 0.0816
CTCGAGGATATCAAGATCTGGCCTCGGCCTTTTACGCGGAACCTCTAGCTAGCCGACTCACTATAGGGATAATCGCCCTGAGCAAAGACC | 1.9 ± 0.0733 | 0.0363 ± 0.0782
